FH mod – Identification of activators of human fumarate hydratase by quantitative high-throughput screening; Fumarate hydratase, mitochondrial (Homo sapiens), P07954; FH coupled MDH/diaphorase resazurin fluorescence, 15 min; Potency, µM (titrated, usually from 79.9 µM), without a hit: at the top dose activity change, negative = inhibition, hits mostly inhibitors; 54,000 compounds, 0.22% hits; AID 1347055, 2019; note: potency is the fitted concentration of half-maximal effect; % is set by controls: 0 for no effect and ±100 for the full control effect; the screen sought activators but most active calls are inhibition curves; nearly all actives have a fitted effect of over 45% in size
GPR32 ag – agonists of human resolvin D1 receptor DRV1 (GPR32) | O75388 | AID 1346428 | 48,000 compounds, 2.5% hits | CHO-K1 GPR32 beta-arrestin PathHunter luminescence, 90 min; zero percent set by DMSO-only wells | activation, % at 76.9 µM;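 active = activation of at least 60% and not above a set upper limit, about 1 call in 100 departs from these limits; inconclusive = activation of 40% to 60%, or above that upper limit; inactive = activation under 40%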; note: 0% is about no effect
Target sequence (O75388 whole entry, looked up): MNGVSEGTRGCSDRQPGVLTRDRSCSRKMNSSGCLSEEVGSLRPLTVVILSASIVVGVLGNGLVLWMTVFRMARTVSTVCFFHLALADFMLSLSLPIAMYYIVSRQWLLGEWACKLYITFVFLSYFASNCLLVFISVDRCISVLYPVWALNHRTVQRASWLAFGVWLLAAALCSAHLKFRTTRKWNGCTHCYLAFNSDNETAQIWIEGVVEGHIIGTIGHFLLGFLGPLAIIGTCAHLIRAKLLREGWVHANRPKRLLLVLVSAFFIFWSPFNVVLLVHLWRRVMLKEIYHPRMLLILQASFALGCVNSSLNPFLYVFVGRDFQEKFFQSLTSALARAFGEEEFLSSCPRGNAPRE
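Using DMSO wells as EC0, agonist-induced signal was taken as chemiluminescence from beta-Gal reconstituted upon beta-arrestin recruitment to GPR32 in CHO-K1 cells after 90 min compound treatment.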
p53null 32C tox – selectivity test: cytotoxicity in p53 null cells, permissive temperature. H1299-neo p53 null cells, ATP luminescence, 24 h, 32C. Potency, µM (series often up to 46.1 µM), inactives show top-dose activity change, negative = cytotoxicity, usual class: cytotoxic. 55,000 compounds, 0.62% hits. AID 903;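 note: potency is the fitted concentration of half-maximal effect; 0% = DMSO only and -100% = full killing by 100 µM tamoxifen; nearly all actives have a fitted effect of over 55% in size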
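Luminescent ATP readout gave cell viability of p53-null H1299-neo cells after a 24 h compound exposure at the permissive 32C. Titrations ran up to 46 uM, and AC50s were fitted with the standard Hill equation.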
p53null 39C kill – p53 null cell cytotoxicity, nonpermissive temperature; H1299 p53-null (neo) cells, 39C, ATPlite viability, 24 h; Potency, µM (titrated, usually from 46.1 µM), inactives show at the top dose activity, negative = cell killing, actives largely listed as cytotoxic; 55,000 compounds, 0.97% hits; AID 904;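 note: potency is the fitted concentration of half-maximal effect; 0% = DMSO only and -100% = full killing by 100 µM tamoxifen; nearly all actives have a fitted effect of over 50% in size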
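ATP-luminescence viability readout (ATPlite, 20 min RT) after 24 hr compound treatment at 39C of H1299-neo or H1299-p53A138V cells; titration up to 46 uM; normalized to DMSO and 100 uM tamoxifen; Hill-fit AC50.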
* = called active by the depositor; ? = inconclusive; / = no result shown; [ ] = remark or other dose. In the library only some 2.9% were active in any assay of this set; here they are far more common. Unless noted, calls come from the whole dose curve; as a rule, active = well fitted curve in the direction sought with a large enough effect; inconclusive = small, poorly fitted or top-dose-only effect, or another doubt; inactive = no such curve, though single readings can be large; an effect the other way counts as inactive or inconclusive.

SMILES	FH mod	GPR32 ag	p53null 32C tox	p53null 39C kill
Nc1c(C(=O)Nc2ccc(Br)cc2)sc2nc(-c3ccncc3)ccc12	-7.4%	-20.5	5.2%	-14.6%
COc1ccccc1C(=O)N(Cc1nc(-c2cccc(C)c2)no1)C(C)C	-4.8%	86.6*	0.8%	-15.2%
Cc1ccc2nc(/C(C#N)=C/c3ccc(-c4ccc(F)cc4F)o3)[nH]c2c1	-9.3%	-12.1	-16.1%	7.94µM*
CCN(c1cccc(C)c1)S(=O)(=O)c1ccc2[nH]cc(C(=O)NCCCOC)c(=O)c2c1	-21.7%	96.5*	0.8%	18.2%
Cc1c(Cl)cccc1-c1ccc(/C=C(\C#N)c2nc3ccccc3[nH]2)o1	-5.8%	14.6	?	10µM*
COC(=O)C1=COC(O[C@@H]2O[C@H](CO)[C@@H](O)[C@H](O)[C@H]2O)/C(=C\COC(=O)/C=C/c2ccccc2)C1CC(=O)OCCc1ccc(O)cc1 (stereo partly specified)	-4.3%[20.6 µM]	/	/	/
CCOC(=O)c1sc(NC(=O)/C=C/c2ccc(OCC)cc2)c(C(=O)OCC)c1C	-6.2%	1.8	22.3%	-3.6%
Cc1ccc(C(=O)Nc2ccccc2)cc1S(=O)(=O)Nc1ccc(Br)cc1	?	?	55.5%	7.0%
O=C(c1cc(O)c(O)c(O)c1)c1ccc(O)c(O)c1O	?	-27.9	/	/
Cc1ccc(NC(=O)C(=O)NC2CC(C)(C)NC(C)(C)C2)cc1	5.9%	/	/	/
NS(=O)(=O)c1ccc(CCNc2nccn(-c3cccc(C(F)(F)F)c3)c2=O)cc1	13.8%	63.1*	-4.3%	2.9%
C/C=C(\C)C(=O)O[C@H]1[C@@H](O[C@]2(COC(=O)CC(C)C)O[C@H](COC(=O)C(C)C)[C@@H](OC(C)=O)[C@@H]2O)O[C@H](COC(C)=O)[C@@H](O)[C@@H]1O	-16.8%[20.6 µM]	/	/	/
O=C(O/N=C1\c2ccccc2-c2nc3ccccc3nc21)c1ccco1	-17.6%	/	/	/
O=C(Nc1ccc(F)cc1)c1csc2c1CCCCC2	-3.7%	-2.5	15.8µM*	?
CCOc1ccccc1NC(=O)COC(=O)CC(C)(C)CC1=NS(=O)(=O)c2ccccc2N1	-2.6%	83.4*	14.2%	4.5%
Cc1cc(OCCn2c(C3CC(=O)N(Cc4ccc(F)cc4)C3)nc3ccccc32)ccc1Cl (stereo unspecified)	?	-11.3	-11.2%	-3.6%
CCOc1ccccc1NC(=O)Nc1ccc2nc(N3CCN(C)CC3)cc(C)c2c1	?	-3.7	?	17.8µM*
COc1ccc(-c2cc(C(=O)NCCc3ccccc3)c3c(-c4ccccc4)[nH]nc3n2)cc1	7.0%	-19.9	-29.5%	?
CC1(C)CC[C@]2(C(=O)O[C@@H]3O[C@H](CO)[C@@H](O)[C@H](O)[C@H]3O)CC[C@]3(C)C(=CCC4[C@@]5(C)CC[C@H](O[C@@H]6O[C@H](C(=O)O)[C@H](O)[C@H](O)[C@H]6O)C(C)(C)C5CC[C@]43C)[C@@H]2C1 (stereo partly specified)	6.3%[20.6 µM]	/	/	/
O=C(Nc1nnc(SCc2cc(=O)c3ccccc3[nH]2)s1)c1ccccc1	-23.2%	32.8	0.6%	-16.4%
Cc1n[nH]c(C)c1CCc1nc2c3ccccc3nc(SCC(=O)Nc3ccc(F)cc3)n2n1	-1.6%	72.0*	?	?
Nc1ccc2oc(-c3ccc4nc[nH]c4c3)nc2c1	/	/	7.94µM*	12.6µM*
CC1=C(C)C(=O)OC(C(C)C2C(O)CC3C4C5OC5C5(O)CC(OC6OC(CO)C(O)C(O)C6O)CC(O)C5(C)C4CCC32C)C1 (stereo unspecified)	-4.9%[20.6 µM]	/	/	/
CC1C2=CC(=O)OC2(O)CC2C1C(O)CC1C(C)(CO)CCCC21C (stereo unspecified)	5.4%[53.3 µM]	/	/	/
CC1(C)O[C@]23C[C@H]1C[C@H](OC(=O)c1ccoc1)[C@]2(C)[C@@H](OC(=O)c1ccoc1)CCC3(C)O (stereo partly specified)	-8.4%[53.3 µM]	/	/	/
SMILES	FH mod	GPR32 ag	p53null 32C tox	p53null 39C kill
Oc1ccc(Cl)cc1Cc1cc(Cl)ccc1O	?	69.0*	/	/
COc1ccc(-c2noc(COc3ccc(C)cc3C)n2)cc1OC	-11.9%	-22.9	-9.8%	0.7%
CCCCN(CC)C(=O)c1c[nH]c2ccc(S(=O)(=O)N(C)c3ccc(Cl)cc3)cc2c1=O	1.1%	91.5*	12.7%	8.0%
CCCCN(CCCNC(=O)c1cc(Nc2cccc(SC)c2)nc2ccccc12)Cc1ccccc1	?	-18.1	-18.8%	5.62µM*
CCc1ccc(OCCCSc2nc(-c3ccc(C(C)(C)C)cc3)nc3cc(=O)[nH]n23)cc1	?	-39.4	48.9%	?
N#C/C(=C\c1ccc(Sc2ccc(Cl)cc2)o1)c1nc2ccccc2[nH]1	/	/	-14.1%	/
CCc1ccc(CNC(=O)COc2cc(=O)n(CC)c3ccccc23)cc1	-15.2%	116.9*	3.0%	-2.1%
COc1cccc(C(=O)Nc2nc3c(s2)CCCC3)c1	-31.4%	-0.4	12.6µM*	5.01µM*

Compound activity (PubChem BioAssay)
